{
  "source": "the OligoGym collection",
  "data": [
    {"molecular_target": "EBP", "test": "pooled miR-30 sensor sort-seq; sequence = guide strand", "settings": "shRNA", "values": [
      {"sequence": "TTGGTCTCCAAGCAGGTCTTCG", "sensor-assay potency score (higher = more potent)": -0.868},
      {"sequence": "ACAAGCTGTAGAATGAAGCGGA", "sensor-assay potency score (higher = more potent)": 0.326},
      {"sequence": "TTGTCCAGTCTTAGGTGCTGAG", "sensor-assay potency score (higher = more potent)": -1.23},
      {"sequence": "TTCTCTTGTATCTGTGTTCTAA", "sensor-assay potency score (higher = more potent)": -0.119},
      {"sequence": "TTCGTAGTAGAGAACGAACCAG", "sensor-assay potency score (higher = more potent)": -0.577},
      {"sequence": "ATGAAGACAAAGTAAAACCAGA", "sensor-assay potency score (higher = more potent)": -0.723},
      {"sequence": "TAAAACCAGAAGTAGAGAGGGT", "sensor-assay potency score (higher = more potent)": 0.087},
      {"sequence": "TTTTGTGGCCTTGGCATCCAGC", "sensor-assay potency score (higher = more potent)": -1.25},
      {"sequence": "TTGGCATCCAGCGTGCTCTGGG", "sensor-assay potency score (higher = more potent)": -0.0185},
      {"sequence": "ATGGTTTCCATGCACACTGTGA", "sensor-assay potency score (higher = more potent)": -0.951},
      {"sequence": "TCGTAGTAGAGAACGAACCAGC", "sensor-assay potency score (higher = more potent)": -1.05},
      {"sequence": "ATTAGGTACAAAGTTGTCCAGT", "sensor-assay potency score (higher = more potent)": -0.389}
    ]},
    {"molecular_target": "ECH1", "test": "pooled miR-30 sensor sort-seq; sequence = guide strand", "settings": "shRNA", "values": [
      {"sequence": "AAGCACTCTACCATCTCTCTCC", "sensor-assay potency score (higher = more potent)": -0.152},
      {"sequence": "TTGAAGGTCTCCTGGTATCGAG", "sensor-assay potency score (higher = more potent)": -0.974},
      {"sequence": "TAAACTGGGAAACTGGGTCAGA", "sensor-assay potency score (higher = more potent)": -0.506},
      {"sequence": "TCGTCAGCCATCATCTTGCGGG", "sensor-assay potency score (higher = more potent)": -0.729},
      {"sequence": "TCTTGTTGAAGCACTCTACCAT", "sensor-assay potency score (higher = more potent)": 0.331},
      {"sequence": "TTTGTCTGGGAACACCCGGCTG", "sensor-assay potency score (higher = more potent)": -1.1},
      {"sequence": "TTGACCAGGCTCTGGTTCCCGA", "sensor-assay potency score (higher = more potent)": -0.944},
      {"sequence": "TCAGCGTCTCTCGAAATCTTGT", "sensor-assay potency score (higher = more potent)": -0.622},
      {"sequence": "TTGTGCAGAGGAGCCAGTGAGG", "sensor-assay potency score (higher = more potent)": -1.37},
      {"sequence": "TACAGCAGGTTGACCTTGGTGC", "sensor-assay potency score (higher = more potent)": 0.173},
      {"sequence": "TGTCCATCAGGTCAATACCTGC", "sensor-assay potency score (higher = more potent)": -1.4}
    ]}
  ]
}
